In PubChem BioAssay (NCATS) one finds Potency, viability (% of control) and viability, % of control data, which are given here for 26 compounds.

Each structure is given as a SMILES string. Where “and” joins values, the source holds several entries; their conditions need not be identical. Equal entries are not always repeated. Records with an inconclusive call do not appear. A number with no mark means an inactive call. Calls of active or inactive are those of the source. The call rests on the fitted dose curve; in most records, active means well fitted cell-killing curve with a large enough effect; inconclusive means small, poorly fitted or top-dose-only effect, or effect the other way; inactive means no such curve, though single readings can be large or run the other way.

Test [1] is described as follows: Viability qHTS for spleen associated tyrosine kinase inhibitor (SYKi) naive MV4-11 cells (AID 1963823). Further: nearly all actives have a fitted effect of over 40% in size. In outline:
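Read-out: CellTiter-Glo luminescence. Exposure: 72 hr, 37 C, 5% CO2, 95% humidity. Cells: MV4-11 without SYK inhibitor history, 500/well, qHTS format.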
Background: Quantitative high-throughput screening tests each substance at several concentrations.

Test [2] can be described thus: Viability qHTS for spleen associated tyrosine kinase inhibitor (SYKi) drug resistant MV4-11 cells (AID 1963824). Further: nearly all actives have a fitted effect of over 35% in size. In short, it runs like this:
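CellTiter-Glo luminescence, read 10 min after reagent addition, reports viability after a 72 hr compound exposure. Cells are an MV4-11 line made resistant to SYK inhibition, seeded at 500 per well onto compound-containing plates.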
Potency means the concentration at half of the fitted maximal effect.

Take `N#Cc1ccc(-c2ccc(S(=O)(=O)Nc3cccc(N)n3)cc2)cc1`: the Potency in test [1] was 8.2 µM (active); in test [2], 7.31 µM (active).

With `COC(=O)[C@@H](O)[C@H]1[C@@]2(C)CC3(O)[C@@H](C(=O)[C@H]2O)[C@]24O[C@]25CC(=O)O[C@@H](c2ccoc2)[C@]5(C)CCC4[C@]13C` (some centres not stated), the Potency result in test [1] and in test [2] was “inactive” throughout.

`C=C1CC[C@@H]2C(C)(C)CCC[C@@]2(C)[C@@H]1CC/C(=C/C(=O)OC)COC(C)=O`: the Potency result in test [1] and in test [2] was “inactive” in each case.

For `COc1ccc(CN2CCN(C(c3ccc(F)cc3)c3ccc(F)cc3)CC2)c(OC)c1OC`, the Potency was 15 µM (active) and 14.6 µM (active) in test [1]; 21.1 µM (active) and 16.4 µM (active) in test [2].

Turning to `C=C1CCC[C@]2(C)C[C@]3(O)OC(=O)C(C)=C3C[C@@H]12`, the Potency result in test [1] and in test [2] was “inactive” throughout.

With `CC1(C)CC[C@]2(C(=O)O[C@@H]3O[C@H](CO)[C@@H](O)[C@H](O)[C@H]3O)CC[C@]3(C)C(=CCC4[C@@]5(C)C[C@H](O)[C@H](O[C@@H]6O[C@H](C(=O)O)[C@@H](O)[C@H](O)[C@H]6O)[C@@](C)(CO)C5CC[C@]43C)C2C1` (some centres not stated), the viability (% of control) in test [1] was 24.2% [at 9.25 µM]. Further, in test [2], the viability, % of control is 20.7% [at 9.25 µM].

Take `CC(C)c1cc2c(c(O)c1O[C@@H]1O[C@H](CO)[C@@H](O)[C@H](O)[C@H]1O)CC1(O)CCC(O)C(C)(C)C1CC2` (some centres not stated): the Potency entry in test [1] and in test [2] was “inactive” in each case.

Take `Cc1ccccc1NC(=O)Nc1ccc(CC(=O)N(C)[C@@H](CC(C)C)C(=O)NCC[C@H](NC(=O)[C@@H]2CCCN2S(=O)(=O)c2cc(Cl)cc(Cl)c2)C(=O)O)cc1`: the Potency result in test [1] and in test [2] was “inactive” in each case.

As to `O=C(O)CC(CCc1ccccc1)OC1OC(CO)C(O)C(O)C1O` (configuration not stated), the Potency entry in test [1] and in test [2] was “inactive” in each case.

Regarding `C=C1C(O)CC2C(C(=O)O)=COC(O[C@@H]3O[C@H](COC(=O)c4ccc(O)cc4)[C@@H](O)[C@H](O)[C@H]3O)C12` (some centres not stated), the Potency result in test [1] and in test [2] was “inactive” in each case.

Consider `CC1=C2CC3C(CCC3(C)O)C(C)(O)CC2OC1=O` (configuration not stated), for which the Potency result in test [1] and in test [2] was “inactive” in each case.

Take `CC1(C)CCCC2(C)c3c4c(c(=O)oc(=O)c3=CCC12)=CCC1C(C)(C)CCCC41C` (configuration not stated): the Potency entry in test [1] and in test [2] was “inactive” each time.

For `CC(=O)N1CCN([C@H]2CCN(C(=O)N(C)[C@H](C)c3cc(C(F)(F)F)cc(C(F)(F)F)c3)[C@@H](c3ccc(F)cc3C)C2)CC1`, the Potency in test [1] was 14.6 µM (active); in test [2], 8.2 µM (active).

Consider `CC(=O)/C=C/C1(O)C(C)CC(O[C@@H]2O[C@H](CO)[C@@H](O)[C@H](O)[C@H]2O)CC1(C)C` (some centres not stated), for which the Potency entry in test [1] and in test [2] was “inactive” each time.

As for `COc1cc(CCO)ccc1O[C@@H]1O[C@H](CO)[C@@H](O)[C@H](O)[C@H]1O`, the Potency result in test [1] and in test [2] was “inactive” each time.

Regarding `OC[C@H]1O[C@@H](O[C@H]2[C@H](OCCc3ccccc3)O[C@H](CO)[C@@H](O)[C@@H]2O)[C@H](O)[C@@H](O)[C@@H]1O`, the Potency entry in test [1] and in test [2] was “inactive” in each case.

Take `CC1=CC(=O)C2(OC3OC(C)C(O)C(OC(=O)/C=C/c4ccccc4)C3O)C=COC(OC3OC(CO)C(O)C(O)C3O)C12` (configuration not stated): the Potency entry in test [1] and in test [2] was “inactive” in each case.

Take `C[C@H]1[C@H](/C=C/c2ccc(-c3ccccc3C#N)cn2)[C@@H]2[C@@H](C)OC(=O)[C@@H]2C[C@@H]1C`: the Potency is 8.2 µM (active) in test [1] and 7.31 µM (active) in test [2].

Regarding `CC1(C)CC[C@]2(C(=O)OC3OC(CO)C(O)C(O)C3O)CC[C@]3(C)C(=CCC4[C@@]5(C)C[C@@H](O)[C@H](OC6OC(C(=O)O)C(O)C(O)C6O)C(C)(C)C5CC[C@]43C)[C@@H]2C1` (some centres not stated), the viability (% of control) in test [1] was 76.2% [at 9.25 µM]. Besides, in test [2], the viability, % of control was 95.5% [at 9.25 µM].

As to `CC(C)(O)c1ccn2c(-c3ccc(F)c(-c4ccc(F)cc4C#N)c3)cnc2c1F`, the Potency in test [1] was 9.2 µM (active); in test [2] it was 8.2 µM (active).

With `C=C(C)[C@@H](C)[C@H]1O[C@]23C[C@]4(CO2)C(CCC2[C@@]5(C)CC[C@H](O[C@@H]6OC[C@H](O)[C@H](O[C@@H]7O[C@H](CO)[C@@H](O)[C@H](O)[C@H]7O)[C@H]6O[C@@H]6O[C@@H](CO)[C@H](O)[C@H]6O)C(C)(C)C5CC[C@]24C)C3[C@@](C)(O)[C@@H]1OC(C)=O` (some centres not stated), in test [1], the viability (% of control) was 73.4% [at 9.25 µM]. In test [2], the viability, % of control is 92.6% [at 9.25 µM].

Take `O=C(c1cn(Cc2cncn2Cc2ccc(Br)cc2)cc1-c1cccc2ccccc12)N1CCOCC1`: the Potency in test [1] was 0.82 µM (active); in test [2], 1.64 µM (active).

As for `CC(=O)O[C@@H](C[C@@H]1C=C(C)C(=O)O1)[C@H](C)[C@H]1CCC2[C@@]3(C)CC[C@H](O[C@@H]4O[C@H](CO)[C@@H](O)[C@H](O)[C@H]4O[C@@H]4O[C@@H](C)[C@H](O)[C@@H](O)[C@H]4O)C(C)(C)C3CC[C@@]2(C)[C@@]12COC(=O)C2` (some centres not stated), the viability (% of control) in test [1] is 81.6% [at 9.25 µM]. In test [2], the viability, % of control is 89.9% [at 9.25 µM].

As to `C=CC(C)(CC/C=C(\C)C(=O)OC)OC1OC(COC(=O)CC(C)(O)CC(=O)O)C(O)C(O)C1O` (configuration not stated), the Potency result in test [1] and in test [2] was “inactive” throughout.

As to `COc1ccccc1OCCNCC(O)CCOc1cccc2[nH]c3ccccc3c12` (configuration not stated), the Potency in test [1] and in test [2] was 9.2 µM (active) in each case.

With `CC1=CC[C@]2(C(=O)O[C@@H]3O[C@H](CO[C@@H]4O[C@H](CO)[C@@H](O[C@@H]5O[C@@H](C)[C@H](O)[C@@H](O)[C@H]5O)[C@H](O)[C@H]4O)[C@@H](O)[C@H](O)[C@H]3O)CC[C@]3(C)C(CCC4[C@@]5(C)C[C@@H](O)[C@H](O)[C@@](C)(CO)C5CC[C@]43C)C2C1C` (some centres not stated), in test [1], the viability (% of control) is 78.2% [at 9.25 µM]. Also, in test [2], the viability, % of control is 86.5% [at 9.25 µM].
